From PubChem BioAssay AID2202239 (National Center for Advancing Translational Sciences (NCATS), 2025)
Active and inactive are the calls of the source. The call rests on the fitted dose curve; in most records, active means well fitted inhibition curve with a large enough effect; inactive means flat fitted curve, though single readings scatter. Square brackets hold non-standard residues; d marks the D form. Peptide text beside a SMILES is read from it. Dolaproine = CO[C@@H]([C@@H]1CCCN1)[C@@H](C)C(=O)O; Dil = CC[C@H](C)[C@H](NC)[C@@H](CC(=O)O)OC; NMeV = CN[C@H](C(=O)O)C(C)C

Assay: Identification of antibody-drug conjugate (ADC) payloads which are substrates of ATP-binding cassette drug efflux transporters: ABCB1-HeLa-KB-8-5-11 cell line with tariquidar
Details: KB-8-5-11 (P-gp) + tariquidar, viability, CellTiter-Glo, 48 h
From the text: Antibody-drug conjugates (ADCs) feature an antibody recognizing a specific protein joined to a potent toxic payload. Numerous antibody-drug conjugates have received FDA approval; however, clinical resistance arises. Resistance mechanisms include decreased expression or mutation of the antibody target, impaired payload release, or increased expression of ATP-binding cassette (ABC) efflux transporters associated with multidrug resistance. We therefore sought to characterize the interaction of ABC multidrug transporters with ADC payloads. We performed a high-throughput screen with 27 common ADC payloads using cells lines expressing ABC transporters P-glycoprotein (P-gp, encoded by ABCB1) or ABCG2 (encoded by ABCG2). Confirmatory assays were also performed using cells transfected to express P-gp, ABCG2, or MRP1 (encoded by ABCC1). Several commonly used ADC payloads were substrates of P-gp, including calicheamicin gamma1, monomethyl auristatin E, DM1, and DM4. All the pyrrolobenzodiazepines tested - SJG136, SGD-1882, SG2057, and SG3199 - were substrates of P-gp, ABCG2, and MRP1. […] These findings highlight the risk of transporter-mediated resistance with certain ADC payloads and underscore the importance of selecting payloads that evade ABC transporter recognition in future ADC development.
HEK-293 cells were transfected with empty vector (pcDNA) or vector containing the human ABCB1 (MDR-19), ABCG2 (R-5), or ABCC1 gene (MRP1) and were maintained in EMEM with 2 mg/mL G418 added to maintain transporter expression. The HeLa derivative KB-3-1 and the P-gp overexpressing KB-8-5-11 subline were maintained in DMEM; KB-8-5-11 additionally received 100 ng/mL colchicine. H460 parental cells were obtained from the Division of Cancer Treatment and Diagnosis Tumor Repository, National Cancer Institute at Frederick, MD and were cultured in RPMI. The ABCG2 expressing subline H460 MX20 was generated by selecting H460 cells in 20 nM mitoxantrone. Media in all cases was supplemented with 10% FBS and 1% penicillin-streptomycin. We explored 27 common ADC payloads, in two orthogonal, paired cell line sets-a drug selected and transfected set for each transporter--to identify substrates of the ABC transporters P-gp and ABCG2. Compounds were sourced from Levena Biopharma (San Diego, CA), Selleck Chem (Houston, TX), ChemieTek (Indianapolis, IN), or Microsource Discovery Systems (Gaylordsville, CT). Screening was performed as previously described. Briefly, cells were plated at a density of 500 cells/well in 1536 well plates with compounds added using a 1536-head pin tool (Kalypsys, San Diego CA). Cells were incubated with cytotoxic drugs and processed with CellTiter Glo reagent (Promega, Madison, WI) to determine viability after 48 hours. P-gp substrates were identified by comparing compound activity between paired sets of low-expressing (sensitive) and over-expressing (resistant) cell lines.

Structure (SMILES) | Potency
CCc1c2c(nc3ccc(O)cc13)-c1cc3c(c(=O)n1C2)COC(=O)[C@]3(O)CC | 298 nM (active)
COc1cccc2c1C(=O)c1c(O)c3c(c(O)c1C2=O)C[C@@](O)(C(=O)CO)C[C@@H]3O[C@H]1C[C@H](N)[C@H](O)[C@H](C)O1 | 236 nM (active)
Cc1nc(Nc2ncc(C(=O)Nc3c(C)cccc3Cl)s2)cc(N2CCN(CCO)CC2)n1 | 13300 nM (active)
CC[C@H](C)[C@@H]([C@H](N)CC(=O)N1CCC[C@H]1[C@H](OC)[C@@H](C)C(=O)N[C@@H](Cc1ccccc1)c1nccs1)N(C)C(=O)[C@@H](NC(=O)[C@H](C(C)C)N(C)C)C(C)C | 0.0472 nM (active)
COC(=O)c1cc2c3c(cc(O)c2[nH]1)N(C(=O)c1cc2cc(OC)c(OC)c(OC)c2[nH]1)CC3CCl (stereo not drawn) | 0.6 nM (active)
COc1ccc(C2=CN3C(=O)c4cc(OC)c(OCCCOc5cc6c(cc5OC)C(=O)N5C=C(c7ccc(N)cc7)C[C@@H]5C=N6)cc4N=C[C@H]3C2)cc1 | 59.4 nM (active)
CC[C@]1(O)CC2CN(CCc3c([nH]c4ccccc34)[C@@](C(=O)OC)(c3cc4c(cc3OC)N(C)[C@H]3[C@@](O)(C(=O)OC)[C@H](OC(C)=O)[C@]5(CC)C=CCN6CC[C@]43[C@@H]65)C2)C1 (stereo partly drawn) | 6.7 nM (active)
CC[C@H](C)[C@@H]([C@@H](CC(=O)N1CCC[C@H]1[C@H](OC)[C@@H](C)C(=O)N[C@@H](Cc1ccccc1)C(=O)O)OC)N(C)C(=O)[C@@H](NC(=O)[C@@H](NC)C(C)C)C(C)C (H-[NMeV]V[Dil][Dolaproine]F-OH) | 37.5 nM (active)
